Assay results: PubChem BioAssay (NCATS)
Results filed as inconclusive are left out. Unless noted, the call rests on the fitted dose curve; in most records, active means well fitted curve in either direction with a large enough effect (not every such curve was filed as active); inconclusive means small, poorly fitted or top-dose-only effect, or another doubt; inactive means flat fitted curve, though single readings scatter.

Legend:
[1] = AP1 Signaling Pathway (AID 357); conditions: ME-180 AP-1-bla reporter, EGF-induced, beta-lactamase ratio, 5 h; at 17.2 µM (top of the series) unless noted; further: on the % scale 0 is the no-effect control and ±100 the full control effect
How it was run: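 Titration-series screen for positive or negative modulators of EC50 EGF-induced signaling in ME-180 cells carrying an AP-1-driven beta-lactamase reporter. After 5 hours at 37 degrees Celsius, CCF4 460nm/530nm emission ratio gave %Activity; AC50 values derived.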

[2] = NFAT Signaling Pathway (AID 444); conditions: Jurkat NFAT-bla M1, carbachol, beta-lactamase ratio, 5 h; at 17.2 µM (top of the series) unless noted;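 further: carbachol stimulus at about its EC50 of 1 µM final; on the % scale 0 is the no-effect control and ±100 the full control effect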
How it was run: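 Read-out: CCF4 FRET ratio (460 nm/530 nm) after 1 h RT dye loading, used for %activity and AC50 from titration series. Cells: Jurkat NFAT-β-lactamase/M1 line, treated with compound plus 1 uM carbachol for 5 h, 37 °C.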

[3] = Stat Signaling Pathway (AID 446); conditions: ME-180 (cervical carcinoma) SIE beta-lactamase reporter, IL-6 stimulated, 5 h; at 17.2 µM (top of the series) unless noted;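 further: ME-180 cervical cancer cells given 40 pM IL-6 alongside compound; SIE-controlled beta-lactamase reporter measured as 460/530 nm FRET emission ratio; on the % scale 0 is the no-effect control and ±100 the full control effect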
How it was run: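 FRET read-out (405 nm excitation, 460/530 nm emission) of a beta-lactamase reporter under a STAT-inducible element in ME-180 cervical carcinoma cells. Cells with compound receive 40 pM IL-6 for 5 h. Values are normalised to AC90 stimulation and AC90 JAK-inhibitor controls.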

[4] = target: Glucocorticoid receptor (Homo sapiens) (UniProt P04150); experiment: GR-GFP Redistribution (AID 450;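 active means compounds whose dose series gives a full or clear partial fitted curve of increased nuclear translocation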; further: potency means the concentration at half of the fitted maximal effect)
Glucocorticoid receptor (Homo sapiens), sequence (P04150 whole entry, looked up): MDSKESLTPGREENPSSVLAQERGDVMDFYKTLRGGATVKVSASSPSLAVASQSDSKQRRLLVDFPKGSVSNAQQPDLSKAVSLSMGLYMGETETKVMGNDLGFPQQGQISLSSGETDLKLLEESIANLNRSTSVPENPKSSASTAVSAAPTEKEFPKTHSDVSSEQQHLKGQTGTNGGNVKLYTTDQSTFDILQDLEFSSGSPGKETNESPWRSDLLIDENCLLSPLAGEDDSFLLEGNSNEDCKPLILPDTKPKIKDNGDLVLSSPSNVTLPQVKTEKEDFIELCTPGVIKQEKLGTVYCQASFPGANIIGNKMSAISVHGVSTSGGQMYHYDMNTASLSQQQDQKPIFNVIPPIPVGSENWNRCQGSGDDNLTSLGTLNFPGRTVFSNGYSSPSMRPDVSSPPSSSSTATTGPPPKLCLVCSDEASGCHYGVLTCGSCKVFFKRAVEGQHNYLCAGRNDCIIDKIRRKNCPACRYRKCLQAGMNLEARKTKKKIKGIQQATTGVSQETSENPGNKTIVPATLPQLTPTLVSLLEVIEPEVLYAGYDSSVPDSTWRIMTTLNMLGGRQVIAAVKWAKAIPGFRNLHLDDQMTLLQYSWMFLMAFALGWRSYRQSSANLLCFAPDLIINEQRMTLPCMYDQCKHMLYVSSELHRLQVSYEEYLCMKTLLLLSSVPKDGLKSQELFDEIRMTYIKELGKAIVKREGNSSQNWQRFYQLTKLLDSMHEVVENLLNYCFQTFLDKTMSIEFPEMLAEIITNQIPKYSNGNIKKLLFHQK

CNC(=O)C1CC(=O)N(Cc2ccccc2)C(=Nc2ccc(OC)cc2)S1 (stereo not given)
inactive: activity change, negative = inhibition [1] -3.9% | activity change, negative = inhibition [2] 4.86% | activity, negative = inhibition [3] -6.63% | Potency [4] > 20.6 µM

COc1ccc(NCc2cc3ccccc3[nH]c2=O)cc1
inactive: activity change, negative = inhibition [1] -1.34% | activity change, negative = inhibition [2] -19.9% | activity, negative = inhibition [3] 1.46% | Potency [4] > 20.6 µM

COc1ccc(N2CC(=O)N(c3ccc(OC)c(OC)c3)CC2=O)cc1OC
inactive: activity change, negative = inhibition [1] 22.8% | activity change, negative = inhibition [2] 5.84% | activity, negative = inhibition [3] 1.83% | Potency [4] > 20.6 µM

CCC(C(=O)Nc1ncn[nH]1)(C(F)(F)F)C(F)(F)F
inactive: activity change, negative = inhibition [1] 3.02% | activity change, negative = inhibition [2] -11.9% | activity, negative = inhibition [3] 13% | Potency [4] > 20.6 µM

C[N+](C)(C)CCOP(=O)([O-])OC[C@H](O)CO
inactive: activity change, negative = inhibition [1] 9.55% | activity change, negative = inhibition [2] 0.0397% | activity, negative = inhibition [3] -1.98% | Potency [4] > 20.6 µM

CCN(CC)S(=O)(=O)c1cccc2c(N(C)C)cccc12
inactive: activity change, negative = inhibition [1] -13.4% | activity change, negative = inhibition [2] -17.2% | activity, negative = inhibition [3] 19% | Potency [4] > 20.6 µM

CN(C)CCCN(CCCNC(=O)/C=N/O)Cc1ccccc1
inactive: activity change, negative = inhibition [1] -5.3% | activity change, negative = inhibition [2] -11.6% | activity, negative = inhibition [3] 17.4% | Potency [4] > 20.6 µM

CC(=O)C1(C)OC(N)=C(C#N)C(c2ccccc2)C1(C#N)C#N (stereo not given)
inactive: activity change, negative = inhibition [1] 13.9% | activity change, negative = inhibition [2] -28.6% | activity, negative = inhibition [3] -4.54% | Potency [4] > 20.6 µM

CC(NC(=O)Nc1nnc(C(F)(F)F)s1)(C(F)(F)F)C(F)(F)F
inactive: activity change, negative = inhibition [1] -3.33% | activity change, negative = inhibition [2] 0.893% | activity, negative = inhibition [3] 0.617% | Potency [4] > 20.6 µM

Cc1cc(-c2ccc(F)cc2)nc2cc(C(N)=O)nn12
inactive: activity change, negative = inhibition [1] -15.1% | activity change, negative = inhibition [2] -2.99% | activity, negative = inhibition [3] -7.09% | Potency [4] > 20.6 µM

CCCCc1nc(NCCN2CCOCC2)c(C#N)c2c1COC(C)(C)C2
inactive: activity change, negative = inhibition [1] -15.7% | activity change, negative = inhibition [2] 13.3% | activity, negative = inhibition [3] 1.05% | Potency [4] > 20.6 µM

CSCCC(CO)NC(=O)OCc1ccccc1 (stereo not given)
inactive: activity change, negative = inhibition [1] 0.666% | activity change, negative = inhibition [2] -0.945% | activity, negative = inhibition [3] 2.15% | Potency [4] > 20.6 µM

Cn1c(=O)c2c(nc(NCc3ccco3)n2CCc2ccccc2)n(C)c1=O
inactive: activity change, negative = inhibition [1] -0.525% | activity change, negative = inhibition [2] -24% | activity, negative = inhibition [3] -5.04% | Potency [4] > 20.6 µM

O=C1[C@@H]2[C@H](C(=O)N1n1cnnc1)[C@H]1C=C[C@@H]2C1
inactive: activity change, negative = inhibition [1] -2.82% | activity change, negative = inhibition [2] 1.6% | activity, negative = inhibition [3] 3.44% | Potency [4] > 20.6 µM

CCN(CC)CCN1C(=O)C(=O)/C(=C(/O)c2c(C)[nH]c(C(=O)OC)c2C)C1c1ccccc1 (stereo not given)
inactive: activity change, negative = inhibition [1] 2.47% | activity change, negative = inhibition [2] -8.53% | activity, negative = inhibition [3] -3.34% | Potency [4] > 20.6 µM

CCCOC(=O)C1[C@H]2C(=O)N(Cc3ccco3)C[C@]23C=C[C@H]1O3 (stereo not given in full)
inactive: activity change, negative = inhibition [1] 0.485% | activity change, negative = inhibition [2] 2.35% | activity, negative = inhibition [3] 4.93% | Potency [4] > 20.6 µM

CCc1[nH]c(=O)c(C#N)c2c1CSC(C)(C)C2
inactive: activity change, negative = inhibition [1] 5.95% | activity change, negative = inhibition [2] 3.33% | activity, negative = inhibition [3] 9.69% | Potency [4] > 20.6 µM

CC(=O)N1CCN(C2c3cccc4cccc(c34)C2NS(=O)(=O)c2ccccc2)CC1 (stereo not given)
inactive: activity change, negative = inhibition [1] -3.48% | activity change, negative = inhibition [2] -9.38% | activity, negative = inhibition [3] 2.23% | Potency [4] > 20.6 µM

Cc1cc(C)n(CC2CC(=O)N(c3ccc(C)c(Cl)c3)C2=O)n1 (stereo not given)
inactive: activity change, negative = inhibition [1] -6.66% | activity change, negative = inhibition [2] 13.9% | activity, negative = inhibition [3] -4.28% | Potency [4] > 20.6 µM

O=c1[nH]c2cnccc2n1-c1ccccc1
inactive: activity change, negative = inhibition [1] -12.9% | activity change, negative = inhibition [2] -4.82% | activity, negative = inhibition [3] 1.57% | Potency [4] > 20.6 µM

CC1(C)Cc2c(C#N)c(NCCN3CCOCC3)nc(-c3ccco3)c2CO1
inactive: activity change, negative = inhibition [1] -12.2% | activity change, negative = inhibition [2] 5.08% | activity, negative = inhibition [3] -0.141% | Potency [4] > 20.6 µM

COc1ccc(C2C(C#N)=C(N)SC(N)=C2C#N)cc1OC
inactive: activity change, negative = inhibition [1] 5.54% | activity change, negative = inhibition [2] 29.6% | activity, negative = inhibition [3] 3.8% | Potency [4] > 20.6 µM

CN(C)CC(O)COc1ccc(-c2ccc(C#N)cc2)cc1 (stereo not given)
inactive: activity change, negative = inhibition [1] 1.87% | activity change, negative = inhibition [2] 11.2% | activity, negative = inhibition [3] 2.27% | Potency [4] > 20.6 µM

CCN(CC)CCNC(=O)c1c(C)oc2cc(Br)c(OC)cc12
inactive: activity change, negative = inhibition [1] 29.7% | activity change, negative = inhibition [2] -19.9% | activity, negative = inhibition [3] -1.1% | Potency [4] > 20.6 µM

COC(=O)CC1=C(C(=O)OC)C(c2cccc(OCC(N)=O)c2)C(C#N)=C(N)O1 (stereo not given)
inactive: activity change, negative = inhibition [1] 26.1% | activity change, negative = inhibition [2] -17.4% | activity, negative = inhibition [3] 6.6% | Potency [4] > 20.6 µM
